Measurements from PubChem BioAssay (NCI).
The panel holds about 79,000 compounds, 15% with a hit somewhere; the sample as a whole holds those more often. Active and inactive are the calls of the source. No stated cut-off is given here; in the data, active means growth inhibition above about 70%; inactive means the rest.

What was measured:
[1] = NCI Yeast Anticancer Drug Screen. Data for the rad52 strain (AID 147);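 further: 0% = growth of vehicle-treated control cultures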; settings: S. cerevisiae rad52 mutant growth inhibition, stronger effect = higher value
Outline: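 Yeast strain carrying a DNA damage repair alteration was exposed to test compounds. Growth inhibition was measured relative to vehicle-treated controls.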

[2] = NCI Yeast Anticancer Drug Screen. Data for the wt1 strain (AID 149);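 further: 0% = growth of vehicle-treated wt1 cultures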; settings: S. cerevisiae wt1 strain (SPY 50644) growth inhibition, stronger effect = higher value
Outline: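 Using yeast strain wt1, compound-induced growth inhibition was determined against vehicle-treated cultures.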

[3] = NCI Yeast Anticancer Drug Screen. Data for the rad50EPP+ strain (AID 151);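 further: 0% = growth of vehicle-treated control cultures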; settings: S. cerevisiae rad50 mutant strain, stronger effect = higher value
Outline: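 Yeast strain carrying rad50 alteration (rad50EPP+) exposed to compounds; growth inhibition measured relative to vehicle-treated controls.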

[4] = NCI Yeast Anticancer Drug Screen. Data for the mgt1 strain (AID 153); settings: S. cerevisiae mgt1 mutant growth inhibition, stronger effect = higher value
Outline: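 Yeast mgt1 strain (DNA repair/cell-cycle alteration panel) exposed to compounds; growth inhibition measured relative to vehicle-treated controls.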

[5] = NCI Yeast Anticancer Drug Screen. Data for the rad50 strain (AID 155);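 further: 0% = growth of vehicle-only cultures of the same strain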; settings: S. cerevisiae rad50 strain growth inhibition, stronger effect = higher value
Outline: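 Relative growth inhibition (compound vs vehicle) was measured in yeast with a defined repair-gene alteration.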

[6] = NCI Yeast Anticancer Drug Screen. Data for the mec2-1 strain (AID 157); settings: S. cerevisiae mec2-1 strain, stronger effect = higher value
Outline: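 mec2-1 yeast strain, carrying an alteration in DNA damage repair or cell cycle control, was exposed to compounds; growth inhibition was measured relative to vehicle-treated controls.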

[7] = NCI Yeast Anticancer Drug Screen. Data for the rad14 strain (AID 159);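 further: 0% = growth of vehicle-treated control cultures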; settings: S. cerevisiae rad14 strain growth inhibition, stronger effect = higher value
Outline: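 Screen for anticancer potential: a yeast strain altered in DNA damage repair is grown with compound, and reduced growth is quantified against vehicle controls.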

[8] = NCI Yeast Anticancer Drug Screen. Data for the sgs1 mgt1 strain (AID 161);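 further: 0% = growth of cultures given vehicle only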; settings: S. cerevisiae sgs1 mgt1 strain, stronger effect = higher value
Outline: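 Growth of a repair-deficient yeast mutant was monitored after compound treatment and expressed as inhibition relative to vehicle-treated cultures.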

[9] = NCI Yeast Anticancer Drug Screen. Data for the CLN2oe strain (AID 163);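 further: 0% = growth of vehicle-only control cultures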; settings: S. cerevisiae CLN2oe strain, stronger effect = higher value
Outline: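 Yeast cells carrying a defined cell-cycle control alteration were exposed to test compounds. Growth inhibition was scored against vehicle-treated control cultures.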

[10] = NCI Yeast Anticancer Drug Screen. Data for the cln2 rad14 strain (AID 165);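 further: 0% = growth equal to vehicle treated cultures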; settings: S. cerevisiae cln2 rad14 strain, stronger effect = higher value
Outline: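 Yeast carrying cln2 and rad14 alterations (cell cycle control and DNA damage repair) were exposed to compounds. Growth inhibition was measured against vehicle-treated controls.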

[11] = NCI Yeast Anticancer Drug Screen. Data for the bub3 strain (AID 167); settings: S. cerevisiae bub3 mutant strain, stronger effect = higher value
Outline: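 Screening used yeast with an engineered genetic alteration affecting cell cycle control. Compound-exposed cultures were compared with vehicle cultures, and reduced growth was taken as inhibition.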

[12] = NCI Yeast Anticancer Drug Screen. Data for the wt2 strain (AID 169);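 further: 0% = growth of vehicle-treated yeast cultures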; settings: S. cerevisiae wt2 strain growth inhibition, stronger effect = higher value
Outline: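 Yeast cells were exposed to test compounds, and growth inhibition was measured relative to vehicle-treated controls.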

[13] = NCI Yeast Anticancer Drug Screen. Data for the mlh1 strain (AID 171);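 further: 0% = growth of vehicle-treated control cultures of the same strain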; settings: S. cerevisiae mlh1 strain growth inhibition, stronger effect = higher value
Outline: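 Yeast carrying a defined genetic alteration in DNA damage repair or cell cycle control were exposed to test compounds. Growth inhibition was measured relative to vehicle-treated controls.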

[14] = NCI Yeast Anticancer Drug Screen. Data for the sgs1 strain (AID 173);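 further: 0% = growth of vehicle-only control cultures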; settings: S. cerevisiae sgs1 mutant, stronger effect = higher value
Outline: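 Yeast mutant strains carrying defined defects in DNA damage repair or cell cycle control were exposed to test compounds. Growth inhibition was scored against vehicle-treated controls.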

[15] = NCI Yeast Anticancer Drug Screen. Data for the mlh1 rad18 strain (AID 175); settings: S. cerevisiae mlh1 rad18 strain growth inhibition, stronger effect = higher value
Outline: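 Growth inhibition of the yeast strain was measured after compound exposure and expressed relative to vehicle-treated controls. The strain carries defined defects in DNA damage repair.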

[16] = NCI Yeast Anticancer Drug Screen. Data for the rad18 strain (AID 177); settings: S. cerevisiae rad18 mutant growth inhibition, stronger effect = higher value
Outline: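 Yeast carrying a defined DNA damage repair alteration were exposed to compounds. Growth inhibition was expressed relative to vehicle-treated controls.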

[17] = at 5.0 µM (retest, dose inferred, filed as 0.5)
[18] = at 50.0 µM (retest, dose inferred, filed as 5.0)

Measured: growth inhibition

Cc1cc(S(=O)(=O)Nc2nnc3cnc4ccccc4n23)c(S)cc1Cl
active: [11]; [18] 70% | [15]; [18] 82%
inactive: [1]; at 1.2 µM -1% | [1]; at 3.7 µM 0% | [1]; at 11.0 µM 4% | [1]; at 33.0 µM 17% | [1]; at 100.0 µM 43% | [2]; at 1.2 µM -1% | [2]; at 3.7 µM -3% | [2]; at 11.0 µM 4% | [2]; at 33.0 µM 11% | [2]; at 100.0 µM 28% | [3]; at 1.2 µM -3% | [3]; at 3.7 µM -16% | [3]; at 11.0 µM -25% | [3]; at 33.0 µM -57% | [3]; at 100.0 µM -59% | [4]; at 1.2 µM -2% | [4]; at 3.7 µM -2% | [4]; at 11.0 µM -1% | [4]; at 33.0 µM 26% | [4]; at 100.0 µM 34% | [5]; at 1.2 µM 0% | [5]; at 3.7 µM 0% | [5]; [17] -3% | [5]; at 11.0 µM 2% | [5]; at 33.0 µM 12% | [5]; [18] 60% | [5]; at 50.0 µM -14.9% | [5]; at 100.0 µM 37% | [6]; at 1.2 µM -1% | [6]; at 3.7 µM 0% | [6]; [17] 2% | [6]; at 11.0 µM 6% | [6]; at 33.0 µM 19% | [6]; [18] 61% | [6]; at 50.0 µM 1.7% | [6]; at 100.0 µM 54% | [7]; at 1.2 µM -1% | [7]; at 3.7 µM 3% | [7]; at 11.0 µM 9% | [7]; at 33.0 µM 21% | [7]; at 100.0 µM 40% | [8]; [17] -1% | [8]; [18] 47% | [8]; at 50.0 µM -11.9% | [9]; at 1.2 µM 3% | [9]; at 3.7 µM 3% | [9]; at 11.0 µM 16% | [9]; at 33.0 µM 24% | [9]; at 100.0 µM 44% | [10]; [17] 48% | [10]; [18] 54% | [10]; at 50.0 µM 52% | [11]; at 1.2 µM 4% | [11]; at 3.7 µM 1% | [11]; [17] 11% | [11]; at 11.0 µM 2% | [11]; at 33.0 µM 10% | [11]; at 50.0 µM -18.8% | [11]; at 100.0 µM 32% | [12]; at 1.2 µM -1% | [12]; at 3.7 µM -2% | [12]; at 11.0 µM 4% | [12]; at 33.0 µM 14% | [12]; at 100.0 µM 35% | [13]; at 1.2 µM -3% | [13]; at 3.7 µM -4% | [13]; at 11.0 µM 1% | [13]; at 33.0 µM 13% | [13]; at 100.0 µM 43% | [14]; at 1.2 µM -2% | [14]; at 3.7 µM 1% | [14]; at 11.0 µM 2% | [14]; at 33.0 µM 22% | [14]; at 100.0 µM 58% | [15]; [17] 8% | [15]; at 50.0 µM 15.2% | [16]; at 1.2 µM -6% | [16]; at 3.7 µM -1% | [16]; at 11.0 µM 21% | [16]; at 33.0 µM 14% | [16]; at 100.0 µM 48%
